DRD3 agonist – agonists of human D3 dopamine receptor | D3R DiscoveRx beta-arrestin cells, luminescence, 90 min | max activation, % | actives 0.58% (n = 410,000) | AID 652048; in the data active = max activation above about 30%; also: 0% is about no effect
Target sequence (P35462 whole entry, looked up): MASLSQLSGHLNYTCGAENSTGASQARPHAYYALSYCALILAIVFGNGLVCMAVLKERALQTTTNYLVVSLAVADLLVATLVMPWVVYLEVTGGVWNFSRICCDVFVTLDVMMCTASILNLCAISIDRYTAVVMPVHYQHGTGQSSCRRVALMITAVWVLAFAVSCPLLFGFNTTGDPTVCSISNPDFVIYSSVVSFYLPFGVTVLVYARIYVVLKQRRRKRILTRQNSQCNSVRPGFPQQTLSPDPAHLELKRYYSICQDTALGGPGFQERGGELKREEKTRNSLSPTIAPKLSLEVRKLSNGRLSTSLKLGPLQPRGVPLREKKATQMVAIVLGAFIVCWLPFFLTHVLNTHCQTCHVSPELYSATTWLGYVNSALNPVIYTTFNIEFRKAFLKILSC
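Cells at 1500/well, incubated overnight, then treated with pinned compounds (dopamine as control) for 90 min at 37 degrees C. DiscoveRx reagent added for 30 - 60 minutes at room temperature; luminescence read.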
ClpP mod – qHTS Assay for Activators of ClpP. AID 651965, 2013. purified B. subtilis ClpP, FRET peptide cleavage, 20 min. actives 1.9% (n = 340,000). Potency, µM (titrated, usually from 57.5 µM), for the others: at the top dose activity change, negative = active. ATP-dependent Clp protease proteolytic subunit (Bacillus subtilis (strain 168)), P80244; active = well fitted falling curve with a large enough effect; inconclusive = small, poorly fitted or top-dose-only effect; inactive = no such curve, though single readings can be large or run the other way; also: potency is read from the fitted curve at half-maximal effect; the source files actives as falling curves though it sought activators and does not explain the sign; nearly all actives have a fitted effect of over 65% in size
Target sequence (P80244 whole entry, looked up): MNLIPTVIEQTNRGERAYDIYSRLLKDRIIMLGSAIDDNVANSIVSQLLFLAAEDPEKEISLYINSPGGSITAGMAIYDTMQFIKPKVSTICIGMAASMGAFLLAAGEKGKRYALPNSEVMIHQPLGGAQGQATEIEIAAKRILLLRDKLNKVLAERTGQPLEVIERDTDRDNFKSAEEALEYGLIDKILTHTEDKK
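Buffer: 100 mM Tris/HCl pH8, 100 mM KCl, 0.05% low protease BSA, 2.5% glycerol, 0.01% Tween-20. ClpP 10 microg/mL final; 20 min RT; delta FRET normalized to ADEP and DMSO controls.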
TDP1 cell CPT – DT40-hTDP1 cell growth loss with CPT. chicken DT40 Tdp1-/-;hTDP1 cells + 20 nM CPT, ATP luminescence, 48 h. Potency, µM (titrated, usually from 46.2 µM), without a hit: at the highest dose activity change, negative = growth inhibition, usual class: inhibitors. actives 12% (n = 420,000); also: potency is read from the fitted curve at half-maximal effect; % is scaled to controls: 0 for no effect and ±100 for the full control effect; nearly all actives have a fitted effect of over 55% in size
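Cell growth measured by CellTiter-Glo luminescence after a minimum 48 h, 37 C compound exposure with 20 nM CPT in Tdp1-knockout DT40 cells stably expressing hTDP1, seeded 400/well; qHTS titration format.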
IL1B secr inh – inflammasome signaling inhibition, IL-1 beta readout | AID 743279 | THP-1 LPS/ATP IL-1B secretion, AlphaLISA, 16 h; hits give low values | actives 4.7% (n = 360,000) | activity change, % at 57.5 µM; in the data active = activity change below about -50%; inconclusive = mostly about -30% to -49%; also: % is scaled to controls: 0 for no effect and ±100 for the full control effect
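Secreted IL-1B measured by AlphaLISA bead assay after 16 h compound exposure of THP-1 cells; compounds (final up to 57.5 uM) added 1 h before LPS (250 ng/mL) and ATP (1.25 mM) stimulation; lower signal means less secretion.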
D3 antag – blocks the human D3 dopamine receptor; max response, negative = inhibition, %; D3R cells, DiscoveRx beta-arrestin luminescence, antagonist mode; hits give low values; actives 2.5% (n = 360,000); P35462; AID 652054; in the data active = max response below about -50%; inconclusive = no clear call, values can overlap the other calls; also: % is scaled to controls: 0 for no effect and ±100 for the full control effect
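Cells plated overnight at 1500 cells/well, then exposed to library compounds with dopamine controls for 90 minutes at 37 degrees C. DiscoveRx reagent added for 30–60 minutes at room temperature; luminescence read, quantitative HTS format.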
TDP1 cell noCPT – qHTS for Inhibitors of human tyrosyl-DNA phosphodiesterase 1 (TDP1): qHTS in cells in absence of CPT; AID 686978, 2013; DT40 Tdp1-/- hTDP1 cells, no CPT, ATP luminescence, 48 h; Potency, µM (highest dose often 46.2 µM), for inactives: top-dose activity change, negative = growth inhibition, most hits filed as inhibitors; actives 15% (n = 420,000); also: potency is read from the fitted curve at half-maximal effect; % is scaled to controls: 0 for no effect and ±100 for the full control effect; nearly all actives have a fitted effect of over 55% in size
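Cells were dispensed at 400 per well, compounds added by pin tool, plates incubated ≥48 hr at 37 °C, then CellTiter-Glo added for 30 min at room temperature before luminescence reading. Line: DT40 Tdp1-/- complemented with hTDP1; camptothecin omitted.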
The depositor's hits bear a star; ? = inconclusive; · = not tested or not shown; [ ] = dose if it differs, or a comment. Compounds with a hit are over-represented: about 21% of the library has one in this group of screens. Unless noted, calls follow the shape of the dose curve; as a rule, active = well fitted inhibition curve with a large enough effect; inconclusive = small, poorly fitted or top-dose-only effect; inactive = flat fitted curve, though single readings scatter.

SMILES | DRD3 agonist | ClpP mod | TDP1 cell CPT | IL1B secr inh | D3 antag | TDP1 cell noCPT
O=C(Nc1nc(-c2ccc(F)cc2)cs1)C1CCN(C(=O)c2ccc(F)cc2)CC1 | 5.5 | -1.4% | 6.51µM* | -83.6* | 13.8 | 5.8µM*
CCN(CC)c1ccc(NC(=O)Cn2cc3c(n2)CCCC3)c(C)c1 | -9.1 | -0.7% | ? | · | · | ?
CC(C)CN(CC(C)C)C(=O)COc1ccccc1C(N)=O | -1.0 | -2.3% | ? | 0.0 | 21.9 | 11.6µM*
CCCCOc1ccc(Cc2cnc(N)nc2N)cc1 | 0.6 | · | -23.9% | -54.8* | -14.2 | ?
O=C(NNc1cccc(Cl)n1)c1ccccc1CC[N+](=O)[O-] | -4.1 | · | 10.3µM* | -8.6 | -0.6 | ?
COc1ccc(/C=N/NS(=O)(=O)c2ccccc2)cc1OC | 5.2 | 1.5% | 20.6µM* | 6.6 | 9.0 | 23.1µM*
COc1ccc(NC(=O)c2ccc(OC(F)F)cc2)cc1Cl | 2.1 | 25.1µM* | -1.3% | ? | 1.0 | ?
COCCNC(=O)/C(C#N)=C/c1c(N2CC(C)OC(C)C2)nc2ccccn2c1=O (stereo unspecified) | 2.5 | -22.1% | -12.7% | 2.7 | 21.6 | 4.2%
CC1Cc2cc(S(=O)(=O)N3CCC(C(=O)N(C)Cc4ccco4)CC3)ccc2N1C(=O)C1CCC1 (stereo unspecified) | -0.1 | 1.2% | ? | -7.0 | -1.6 | ?
CN1C(=O)[C@H]2[C@@H](c3ccc(C(F)(F)F)cc3)N[C@]3(CCCN(CC4CCCCC4)C3=O)[C@H]2C1=O | -13.1 | 1.9% | 20.6µM* | -13.8 | -18.5 | 10.3µM*
CCOC(=O)Cn1cc(C=O)c2ccccc21 | -3.2 | 0.4% | -15.6% | 8.4 | 0.0 | 2.4%
COC(=O)Oc1ccc(/C=N/NC(=O)CSCc2ccccc2Br)cc1OC | 4.2 | -0.1% | 23.1µM* | -19.4 | 1.1 | 14.6µM*
Cc1nn(-c2cccc(C(F)(F)F)c2)c(=O)c2noc(C)c12 | 7.1 | -2.0% | 5.8% | -16.7 | 12.3 | -8.1%
COc1ccc(C2c3cc(OC)c(OC)cc3CC(=O)N2c2ccc(C)cc2)cc1 (stereo unspecified) | -0.4 | 4.5% | 13µM* | · | · | 20.6µM*
CCN1CCN(c2cc(C)c3cc(NC(=O)c4cccs4)ccc3n2)CC1 | -18.5 | · | ? | ? | ? | ?
CN(C)CCCNc1nc2cc(-c3ccccc3)sc2c(=O)n1C | -10.0 | 5.0% | 20.6µM* | 0.0 | ? | 20.6µM*
CCN1CCN(C2=C(Cl)C(=O)N(Cc3ccccc3)C2=O)CC1 | -7.2 | -0.2% | 23.1µM* | -20.6 | -50.5* | ?
O=C1CCc2cc(S(=O)(=O)NC3CCCCC3)ccc2N1 | -0.9 | 1.9% | 6.6% | 12.6 | 9.5 | -10.9%
COc1ccccc1-c1ccnc(-n2ncc(C(=O)NCc3ccncc3)c2C)n1 | · | · | -9.1%[9.04 µM] | · | · | -27.5%
COc1ccccc1NC(=O)CN1CCN(CC(=O)Nc2ccc(S(N)(=O)=O)cc2)CC1 | -0.4 | 0.7% | ? | 17.4 | -0.8 | 13µM*
COc1cc(CN2CCC(Cc3ccccc3)CC2)cc([N+](=O)[O-])c1O | -7.1 | 2.9% | 0.1% | 19.5 | -12.3 | 17.0%
CN(C)c1ccc(C(=O)Nc2nc3c(s2)CCCC3)cc1 | -8.6 | -27.5% | ? | -29.2 | 8.3 | ?
Clc1ccc2scc(CN3CCCCC3)c2c1 | -57.8 | -3.3% | 6.7% | -19.6 | -87.7* | -17.7%
CC1CCc2c(C(=O)Nc3cccc(-c4nn[nH]n4)c3)csc2C1 (stereo unspecified) | -5.1 | -0.8% | 2.7% | 0.0 | -17.9 | 5.8%
COc1ccc(C)cc1N(C(=O)c1ccccc1F)c1nc2ccccc2s1 | -2.5 | 0.3% | ? | 8.2 | ? | 18.4µM*
SMILES | DRD3 agonist | ClpP mod | TDP1 cell CPT | IL1B secr inh | D3 antag | TDP1 cell noCPT
O=C(C[n+]1ccccn1)c1ccccc1 | -12.1 | -1.9% | 2.2% | 9.0 | -13.3 | -5.7%
CSc1ccc(CNC(=O)c2cc3cc(S(=O)(=O)N4CCCCC4)ccc3n2C)cc1 | 7.9 | ? | -20.2% | · | · | ?
COC(=O)C1=C(C)NC(=O)NC1c1cn(-c2ccccc2)nc1-c1ccc(OC)c(Cl)c1 (stereo unspecified) | 2.1 | -2.2% | ? | · | · | 20.6µM*
COc1ccnc(CN(C)C(=O)C2CCC(=O)N(Cc3cccc(C(F)(F)F)c3)C2)c1 (stereo unspecified) | -0.1 | 1.6% | -17.1% | 37.3 | 17.7 | 15.8%
COc1ccc(OC)c(Nc2nc(-c3cccc([N+](=O)[O-])c3)nc3ccccc23)c1 | 1.2 | 1.7% | -0.2% | 49.8 | -5.5 | -1.3%
CCOC(=O)C(/C=C(\C#N)C(=O)OCC)=C(/N)N1CCN(c2ccc(Cl)cc2)CC1 | -2.0 | 1.3% | -14.6% | -8.0 | ? | 16.4µM*
O=C(CSc1nnc(NC(=O)C2CC(=O)N(c3ccc(F)cc3)C2)s1)NCC1CCCO1 (stereo unspecified) | -1.7 | 1.0% | -2.7% | -2.4 | 6.7 | 6.8%
Cc1cccc(NC(=O)COc2cccc3c(=O)n(C)ccc23)c1C | 21.9 | -23.8% | 23.1µM* | · | · | 18.4µM*
COc1cccc(-n2nc(C(N)=O)c(O)cc2=O)c1 | -2.0 | · | 1.6% | 11.7 | -6.7 | -20.0%
Cc1[nH]nc(SCC(=O)N2CCC(C)CC2)c1[N+](=O)[O-] | -2.3 | 0.0% | -5.5% | -3.9 | -50.8* | 1.6%
O=S(=O)(NC1C2CC3CC(C2)CC1C3)c1ccc(F)cc1 (stereo unspecified) | -1.3 | -3.4% | -2.5% | 40.5 | 25.1 | -22.0%
CCCc1nc2ccccc2n1CCc1ccccc1 | 0.0 | · | 29.1µM* | -6.2 | 3.4 | 20.6µM*
CC(C)CC(C)c1cc(N)nc2nc3ccccc3n12 (stereo unspecified) | 5.2 | · | ? | 69.8 | 7.2 | ?
CCn1ccc2c(OCC(=O)Nc3ccccc3C(F)(F)F)cccc2c1=O | 16.3 | ? | 14.6µM* | · | · | 20.6µM*
COc1ccc(/C=N/n2c(-c3ccco3)nc3ccccc3c2=O)cc1 | -0.5 | 1.3% | ? | -10.7 | 20.7 | ?
O=C(N/N=C/C=C/c1ccccc1[N+](=O)[O-])c1cc(-c2cccnc2)nc2ccccc12 | -0.3 | -0.3% | ? | -14.3 | 34.8 | 20.6µM*

Bioassay records as filed in PubChem.
